Among the data in ChEMBL document CHEMBL1961873, “Compounds: GSK PKIS; Assays: Nanosyn kinase panel” (2012) are inhibition values, retold here.

Broadly, the inhibition is the drop in the measured response relative to a control, in per cent.

Assay [1] concerns Epidermal growth factor receptor (Homo sapiens), P00533 [T790M]. To be noted: at 1 µM.
Assay [2] concerns Epidermal growth factor receptor (Homo sapiens), P00533 [L858R,T790M]. As to conditions: at 0.1 µM.
Assay [3] has the same test system. As to conditions: at 1 µM.
For assay [4], the target named is Ephrin type-A receptor 2 (Homo sapiens) (UniProt P29317). As to conditions: at 0.1 µM.
The target is the same in assay [5]. As to conditions: at 1 µM.
The target of assay [6] is T1, Ephrin type-A receptor 3 (Homo sapiens) (UniProt P29320).
T1 sequence (whole entry): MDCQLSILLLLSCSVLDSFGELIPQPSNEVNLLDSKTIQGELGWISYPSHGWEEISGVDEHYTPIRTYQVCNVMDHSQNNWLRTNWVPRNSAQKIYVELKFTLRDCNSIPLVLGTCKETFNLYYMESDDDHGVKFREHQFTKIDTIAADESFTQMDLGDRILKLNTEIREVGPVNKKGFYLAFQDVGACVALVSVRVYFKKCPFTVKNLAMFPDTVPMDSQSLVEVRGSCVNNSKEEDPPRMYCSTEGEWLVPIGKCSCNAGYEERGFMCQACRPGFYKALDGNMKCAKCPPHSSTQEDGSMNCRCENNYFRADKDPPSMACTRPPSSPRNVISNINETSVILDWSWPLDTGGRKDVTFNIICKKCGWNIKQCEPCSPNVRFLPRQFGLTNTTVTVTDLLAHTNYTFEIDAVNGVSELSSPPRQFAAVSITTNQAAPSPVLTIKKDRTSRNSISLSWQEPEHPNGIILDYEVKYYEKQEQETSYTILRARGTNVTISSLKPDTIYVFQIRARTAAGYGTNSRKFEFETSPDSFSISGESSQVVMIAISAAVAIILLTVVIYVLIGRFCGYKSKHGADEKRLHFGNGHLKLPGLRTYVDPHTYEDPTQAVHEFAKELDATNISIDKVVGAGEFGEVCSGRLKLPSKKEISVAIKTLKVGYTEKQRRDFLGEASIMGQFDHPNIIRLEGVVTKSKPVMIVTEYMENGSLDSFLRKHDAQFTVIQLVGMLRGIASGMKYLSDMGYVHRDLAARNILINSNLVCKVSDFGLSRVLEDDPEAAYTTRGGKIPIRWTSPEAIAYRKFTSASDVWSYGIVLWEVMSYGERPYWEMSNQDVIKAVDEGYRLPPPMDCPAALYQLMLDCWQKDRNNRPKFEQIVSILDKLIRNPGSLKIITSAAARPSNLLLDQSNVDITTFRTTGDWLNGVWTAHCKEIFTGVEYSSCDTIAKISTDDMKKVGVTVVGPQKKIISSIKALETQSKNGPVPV
To be noted: at 0.1 µM.

Assay [7] addresses T1, Ephrin type-A receptor 3 (Homo sapiens). To be noted: at 1 µM.
Assay [8] deals with Ephrin type-A receptor 4 (Homo sapiens) (UniProt P54764). As to conditions: at 0.1 µM.
Chain of Ephrin type-A receptor 4 (Homo sapiens) (P54764 whole entry): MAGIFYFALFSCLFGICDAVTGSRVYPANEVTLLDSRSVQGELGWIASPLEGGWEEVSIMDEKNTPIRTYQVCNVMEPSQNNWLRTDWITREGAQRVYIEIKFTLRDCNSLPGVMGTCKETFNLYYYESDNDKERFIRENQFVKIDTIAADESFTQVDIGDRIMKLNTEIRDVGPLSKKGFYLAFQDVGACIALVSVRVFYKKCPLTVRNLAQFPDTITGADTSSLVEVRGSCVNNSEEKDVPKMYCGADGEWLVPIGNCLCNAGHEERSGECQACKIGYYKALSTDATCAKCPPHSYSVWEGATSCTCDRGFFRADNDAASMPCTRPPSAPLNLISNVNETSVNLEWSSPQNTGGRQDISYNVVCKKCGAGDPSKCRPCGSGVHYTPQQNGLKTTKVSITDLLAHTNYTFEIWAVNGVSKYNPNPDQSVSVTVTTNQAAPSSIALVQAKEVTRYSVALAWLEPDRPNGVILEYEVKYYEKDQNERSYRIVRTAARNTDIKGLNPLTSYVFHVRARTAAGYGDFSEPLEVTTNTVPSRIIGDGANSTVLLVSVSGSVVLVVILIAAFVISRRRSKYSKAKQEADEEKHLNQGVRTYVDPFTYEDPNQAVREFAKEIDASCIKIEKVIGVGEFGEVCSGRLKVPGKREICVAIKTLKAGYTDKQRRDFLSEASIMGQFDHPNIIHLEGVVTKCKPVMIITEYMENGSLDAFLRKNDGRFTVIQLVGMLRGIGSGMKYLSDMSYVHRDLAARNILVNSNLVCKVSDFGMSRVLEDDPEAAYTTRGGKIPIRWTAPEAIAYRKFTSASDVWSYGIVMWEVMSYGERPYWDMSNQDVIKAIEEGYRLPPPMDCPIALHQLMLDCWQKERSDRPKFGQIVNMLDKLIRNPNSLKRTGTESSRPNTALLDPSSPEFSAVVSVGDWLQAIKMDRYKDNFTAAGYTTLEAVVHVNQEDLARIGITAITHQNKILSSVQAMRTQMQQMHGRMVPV
For assay [9] the target is unchanged. As to conditions: at 1 µM.
The target of assay [10] is T2, Ephrin type-B receptor 2 (Homo sapiens) (UniProt P29323).
T2 sequence (whole entry): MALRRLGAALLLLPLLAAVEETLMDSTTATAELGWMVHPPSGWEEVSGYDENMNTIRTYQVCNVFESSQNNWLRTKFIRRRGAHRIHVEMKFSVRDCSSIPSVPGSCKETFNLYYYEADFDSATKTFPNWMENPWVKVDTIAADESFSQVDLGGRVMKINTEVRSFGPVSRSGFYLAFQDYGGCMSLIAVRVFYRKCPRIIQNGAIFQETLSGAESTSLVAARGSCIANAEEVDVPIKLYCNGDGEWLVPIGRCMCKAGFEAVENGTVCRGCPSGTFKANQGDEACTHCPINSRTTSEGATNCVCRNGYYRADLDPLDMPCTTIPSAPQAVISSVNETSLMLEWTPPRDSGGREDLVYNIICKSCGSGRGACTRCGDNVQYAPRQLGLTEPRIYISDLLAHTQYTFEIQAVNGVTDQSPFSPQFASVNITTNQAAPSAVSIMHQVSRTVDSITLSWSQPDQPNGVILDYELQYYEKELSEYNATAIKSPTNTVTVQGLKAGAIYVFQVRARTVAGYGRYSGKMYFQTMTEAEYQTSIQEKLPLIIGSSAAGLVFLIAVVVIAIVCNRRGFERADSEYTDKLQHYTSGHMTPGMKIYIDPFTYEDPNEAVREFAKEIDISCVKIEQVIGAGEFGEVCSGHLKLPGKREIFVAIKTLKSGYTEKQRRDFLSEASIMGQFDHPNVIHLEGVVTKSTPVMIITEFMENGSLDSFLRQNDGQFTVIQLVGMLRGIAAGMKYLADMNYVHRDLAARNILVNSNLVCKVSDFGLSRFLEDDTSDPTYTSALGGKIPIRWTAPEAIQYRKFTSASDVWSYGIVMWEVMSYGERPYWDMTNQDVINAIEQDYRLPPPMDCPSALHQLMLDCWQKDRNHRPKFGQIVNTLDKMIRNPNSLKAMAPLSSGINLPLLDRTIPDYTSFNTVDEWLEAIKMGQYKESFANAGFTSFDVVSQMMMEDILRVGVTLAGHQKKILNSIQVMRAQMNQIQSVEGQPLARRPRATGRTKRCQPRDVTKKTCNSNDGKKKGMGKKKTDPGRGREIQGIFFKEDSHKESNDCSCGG
To be noted: at 0.1 µM.

Assay [11] addresses T2, Ephrin type-B receptor 2 (Homo sapiens). To be noted: at 1 µM.
The target in assay [12] is T3, Ephrin type-B receptor 3 (Homo sapiens) (UniProt P54753).
T3 sequence (whole entry): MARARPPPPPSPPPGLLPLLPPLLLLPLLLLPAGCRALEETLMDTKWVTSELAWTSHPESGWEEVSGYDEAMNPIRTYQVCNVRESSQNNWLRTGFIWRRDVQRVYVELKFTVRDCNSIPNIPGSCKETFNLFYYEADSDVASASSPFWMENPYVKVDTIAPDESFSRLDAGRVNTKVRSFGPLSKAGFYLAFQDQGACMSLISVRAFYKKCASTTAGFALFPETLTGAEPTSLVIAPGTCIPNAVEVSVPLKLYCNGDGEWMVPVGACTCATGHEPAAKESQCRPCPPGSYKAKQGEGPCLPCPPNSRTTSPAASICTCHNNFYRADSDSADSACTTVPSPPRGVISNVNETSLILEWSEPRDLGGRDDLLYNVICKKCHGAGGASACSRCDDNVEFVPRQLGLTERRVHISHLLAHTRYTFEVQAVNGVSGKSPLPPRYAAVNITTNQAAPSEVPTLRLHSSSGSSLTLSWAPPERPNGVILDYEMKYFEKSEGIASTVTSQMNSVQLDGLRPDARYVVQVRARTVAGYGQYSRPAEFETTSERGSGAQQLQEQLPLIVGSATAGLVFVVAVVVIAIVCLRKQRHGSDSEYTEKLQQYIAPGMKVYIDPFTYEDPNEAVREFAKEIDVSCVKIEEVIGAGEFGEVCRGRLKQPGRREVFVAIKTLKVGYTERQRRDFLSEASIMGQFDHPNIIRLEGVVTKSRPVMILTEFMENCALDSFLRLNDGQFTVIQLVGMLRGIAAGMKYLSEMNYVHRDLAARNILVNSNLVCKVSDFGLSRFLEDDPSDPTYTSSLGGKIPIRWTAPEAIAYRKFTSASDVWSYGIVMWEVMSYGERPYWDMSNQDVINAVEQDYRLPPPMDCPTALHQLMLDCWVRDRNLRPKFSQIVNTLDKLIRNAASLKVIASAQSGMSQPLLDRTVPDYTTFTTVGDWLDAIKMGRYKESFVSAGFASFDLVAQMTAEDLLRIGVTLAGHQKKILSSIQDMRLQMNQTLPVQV
As to conditions: at 0.1 µM.

For assay [13], the target named is T3, Ephrin type-B receptor 3 (Homo sapiens). As to conditions: at 1 µM.
In assay [14] the target is T4, Ephrin type-B receptor 4 (Homo sapiens) (UniProt P54760).
T4 sequence (whole entry): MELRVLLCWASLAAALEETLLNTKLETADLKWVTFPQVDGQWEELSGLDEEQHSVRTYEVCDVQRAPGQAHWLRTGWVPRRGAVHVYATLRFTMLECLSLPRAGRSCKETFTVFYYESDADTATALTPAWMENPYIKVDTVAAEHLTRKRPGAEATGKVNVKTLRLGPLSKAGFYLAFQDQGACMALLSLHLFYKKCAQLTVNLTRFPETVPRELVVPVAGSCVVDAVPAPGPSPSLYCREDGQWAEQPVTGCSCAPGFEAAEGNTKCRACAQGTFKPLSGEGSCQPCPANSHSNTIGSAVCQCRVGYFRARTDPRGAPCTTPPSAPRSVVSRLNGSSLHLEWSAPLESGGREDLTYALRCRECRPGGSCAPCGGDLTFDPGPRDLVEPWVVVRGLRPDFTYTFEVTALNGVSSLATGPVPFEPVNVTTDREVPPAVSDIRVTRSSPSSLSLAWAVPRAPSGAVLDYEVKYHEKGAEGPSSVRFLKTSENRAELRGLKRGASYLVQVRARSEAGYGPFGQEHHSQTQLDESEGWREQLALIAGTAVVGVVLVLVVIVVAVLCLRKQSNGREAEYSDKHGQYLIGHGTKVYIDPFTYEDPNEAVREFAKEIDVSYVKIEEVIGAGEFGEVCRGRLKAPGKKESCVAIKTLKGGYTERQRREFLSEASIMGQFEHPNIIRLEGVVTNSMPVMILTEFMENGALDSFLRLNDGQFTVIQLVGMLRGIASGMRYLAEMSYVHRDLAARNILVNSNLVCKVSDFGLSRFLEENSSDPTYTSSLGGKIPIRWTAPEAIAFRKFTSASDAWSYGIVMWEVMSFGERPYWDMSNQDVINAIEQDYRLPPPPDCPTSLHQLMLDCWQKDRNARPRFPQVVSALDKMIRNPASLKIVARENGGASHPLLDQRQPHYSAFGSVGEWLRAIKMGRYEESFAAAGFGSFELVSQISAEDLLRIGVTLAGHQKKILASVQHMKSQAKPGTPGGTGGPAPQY
As to conditions: at 0.1 µM.

The target in assay [15] is T4, Ephrin type-B receptor 4 (Homo sapiens). To be noted: at 1 µM.
The target in assay [16] is Receptor tyrosine-protein kinase erbB-2 (Homo sapiens) (UniProt P04626). As to conditions: at 0.1 µM.
Chain of Receptor tyrosine-protein kinase erbB-2 (Homo sapiens) (P04626 whole entry): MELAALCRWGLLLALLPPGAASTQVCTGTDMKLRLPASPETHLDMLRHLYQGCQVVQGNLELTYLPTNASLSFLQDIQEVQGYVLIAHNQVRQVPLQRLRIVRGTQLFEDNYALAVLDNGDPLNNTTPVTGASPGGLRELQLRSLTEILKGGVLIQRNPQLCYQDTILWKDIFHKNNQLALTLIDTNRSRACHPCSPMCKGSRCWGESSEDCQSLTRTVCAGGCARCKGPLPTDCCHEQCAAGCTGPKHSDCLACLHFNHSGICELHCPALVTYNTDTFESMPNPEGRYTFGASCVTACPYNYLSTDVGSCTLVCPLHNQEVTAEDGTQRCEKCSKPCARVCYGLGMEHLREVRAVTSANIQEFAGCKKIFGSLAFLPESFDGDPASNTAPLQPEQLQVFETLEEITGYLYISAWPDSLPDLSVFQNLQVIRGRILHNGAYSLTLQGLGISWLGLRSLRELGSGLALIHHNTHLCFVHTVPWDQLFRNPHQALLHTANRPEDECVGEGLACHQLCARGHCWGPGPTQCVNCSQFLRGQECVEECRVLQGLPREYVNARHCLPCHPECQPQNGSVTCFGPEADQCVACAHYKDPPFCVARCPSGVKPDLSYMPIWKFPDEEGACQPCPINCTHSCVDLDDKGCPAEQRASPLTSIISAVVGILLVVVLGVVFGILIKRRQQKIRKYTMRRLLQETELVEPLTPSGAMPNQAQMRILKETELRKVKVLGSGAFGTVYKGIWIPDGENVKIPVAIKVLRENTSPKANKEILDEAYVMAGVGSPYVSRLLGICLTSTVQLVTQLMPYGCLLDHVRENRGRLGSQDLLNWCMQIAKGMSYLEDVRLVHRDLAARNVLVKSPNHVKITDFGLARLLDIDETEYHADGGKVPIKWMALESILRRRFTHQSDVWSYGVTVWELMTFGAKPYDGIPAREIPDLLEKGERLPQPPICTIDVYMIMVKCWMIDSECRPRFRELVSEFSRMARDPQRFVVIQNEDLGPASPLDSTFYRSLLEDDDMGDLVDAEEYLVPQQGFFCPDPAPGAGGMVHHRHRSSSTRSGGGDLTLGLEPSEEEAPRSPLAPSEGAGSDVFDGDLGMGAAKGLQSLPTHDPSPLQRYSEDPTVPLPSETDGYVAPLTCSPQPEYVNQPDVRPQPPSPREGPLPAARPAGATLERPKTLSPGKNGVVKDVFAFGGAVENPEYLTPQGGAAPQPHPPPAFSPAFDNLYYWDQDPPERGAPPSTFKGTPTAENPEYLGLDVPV
Assay [17] has the same target. As to conditions: at 1 µM.
In assay [18] the target is Receptor tyrosine-protein kinase erbB-4 (Homo sapiens) (UniProt Q15303). As to conditions: at 0.1 µM.
Chain of Receptor tyrosine-protein kinase erbB-4 (Homo sapiens) (Q15303 whole entry): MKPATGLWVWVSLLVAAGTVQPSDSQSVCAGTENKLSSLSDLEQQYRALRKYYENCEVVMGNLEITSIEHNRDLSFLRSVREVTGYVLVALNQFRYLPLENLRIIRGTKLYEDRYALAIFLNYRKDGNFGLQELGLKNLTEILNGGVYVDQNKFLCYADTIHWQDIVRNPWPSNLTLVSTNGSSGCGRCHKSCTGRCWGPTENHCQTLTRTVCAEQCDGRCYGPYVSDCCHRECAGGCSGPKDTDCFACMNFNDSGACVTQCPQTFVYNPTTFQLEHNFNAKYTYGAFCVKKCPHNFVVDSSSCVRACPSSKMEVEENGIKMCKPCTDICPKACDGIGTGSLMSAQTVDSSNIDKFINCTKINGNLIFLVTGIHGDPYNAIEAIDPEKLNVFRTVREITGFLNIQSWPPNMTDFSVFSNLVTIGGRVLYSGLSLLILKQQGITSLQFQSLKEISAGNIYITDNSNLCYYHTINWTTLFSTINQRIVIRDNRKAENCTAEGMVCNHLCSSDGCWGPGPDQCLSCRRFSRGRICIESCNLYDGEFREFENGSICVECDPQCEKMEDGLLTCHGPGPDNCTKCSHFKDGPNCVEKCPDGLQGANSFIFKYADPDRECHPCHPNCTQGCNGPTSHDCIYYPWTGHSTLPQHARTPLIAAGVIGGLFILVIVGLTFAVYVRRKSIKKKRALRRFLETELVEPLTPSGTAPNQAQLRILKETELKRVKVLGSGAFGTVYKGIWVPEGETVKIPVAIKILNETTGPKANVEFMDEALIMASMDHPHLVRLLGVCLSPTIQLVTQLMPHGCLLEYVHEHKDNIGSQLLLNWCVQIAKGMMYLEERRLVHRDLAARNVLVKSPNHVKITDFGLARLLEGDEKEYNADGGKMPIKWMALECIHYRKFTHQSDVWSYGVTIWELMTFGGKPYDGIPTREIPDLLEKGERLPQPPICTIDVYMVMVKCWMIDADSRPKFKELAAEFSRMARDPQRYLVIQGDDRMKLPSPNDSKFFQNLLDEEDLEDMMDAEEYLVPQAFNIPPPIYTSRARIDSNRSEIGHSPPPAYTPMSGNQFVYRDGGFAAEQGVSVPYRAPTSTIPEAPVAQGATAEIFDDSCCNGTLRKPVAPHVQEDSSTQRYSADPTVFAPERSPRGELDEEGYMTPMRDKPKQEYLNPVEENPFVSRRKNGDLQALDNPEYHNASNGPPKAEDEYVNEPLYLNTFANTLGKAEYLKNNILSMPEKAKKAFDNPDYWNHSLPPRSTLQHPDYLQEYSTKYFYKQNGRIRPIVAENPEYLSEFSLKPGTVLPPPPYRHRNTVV
The target is the same in assay [19]. As to conditions: at 1 µM.
Assay [20] concerns the target Tyrosine-protein kinase Fer (Homo sapiens) (UniProt P16591). To be noted: at 0.1 µM.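 Also: reported figures are averaged percent inhibition of FER.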

Chain of Epidermal growth factor receptor (Homo sapiens), P00533 [L858R,T790M] (P00533 whole entry T790M/L858R, looked up): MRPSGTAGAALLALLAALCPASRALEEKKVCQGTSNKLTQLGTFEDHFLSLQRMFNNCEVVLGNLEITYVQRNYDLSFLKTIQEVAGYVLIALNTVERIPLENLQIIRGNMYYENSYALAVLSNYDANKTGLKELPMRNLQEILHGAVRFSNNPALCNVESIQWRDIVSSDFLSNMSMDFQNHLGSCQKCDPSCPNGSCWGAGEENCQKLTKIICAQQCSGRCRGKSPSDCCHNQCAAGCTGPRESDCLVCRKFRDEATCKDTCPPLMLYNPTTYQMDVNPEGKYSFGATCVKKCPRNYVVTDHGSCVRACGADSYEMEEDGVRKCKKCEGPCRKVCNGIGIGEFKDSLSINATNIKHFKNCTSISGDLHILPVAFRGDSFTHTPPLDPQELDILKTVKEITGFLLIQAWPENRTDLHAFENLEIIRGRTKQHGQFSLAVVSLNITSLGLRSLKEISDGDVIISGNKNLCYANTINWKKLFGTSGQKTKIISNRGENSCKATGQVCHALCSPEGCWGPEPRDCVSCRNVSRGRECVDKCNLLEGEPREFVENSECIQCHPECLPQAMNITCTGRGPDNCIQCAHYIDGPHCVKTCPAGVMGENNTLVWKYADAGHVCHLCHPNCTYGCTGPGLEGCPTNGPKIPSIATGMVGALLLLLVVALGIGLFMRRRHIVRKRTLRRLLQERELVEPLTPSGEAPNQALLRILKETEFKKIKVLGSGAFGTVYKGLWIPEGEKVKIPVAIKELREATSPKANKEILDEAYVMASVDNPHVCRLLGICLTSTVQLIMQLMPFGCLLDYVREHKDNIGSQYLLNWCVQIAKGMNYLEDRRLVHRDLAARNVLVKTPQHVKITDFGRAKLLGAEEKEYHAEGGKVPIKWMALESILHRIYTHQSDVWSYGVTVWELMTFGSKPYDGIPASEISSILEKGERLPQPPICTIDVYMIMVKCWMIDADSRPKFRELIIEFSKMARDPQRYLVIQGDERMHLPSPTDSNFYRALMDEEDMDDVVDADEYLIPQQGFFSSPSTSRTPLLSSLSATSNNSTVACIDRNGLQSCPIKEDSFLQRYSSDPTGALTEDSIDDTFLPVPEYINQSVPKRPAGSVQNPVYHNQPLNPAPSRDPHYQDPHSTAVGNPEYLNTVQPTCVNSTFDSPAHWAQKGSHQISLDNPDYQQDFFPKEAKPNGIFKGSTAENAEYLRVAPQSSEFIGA

As for `O=C1NC(=O)C(c2cccc(Cl)c2)=C1Nc1ccc(Cl)c(C(=O)O)c1`, the inhibition in assay [1] amounted to 4.13%; in [2], 0.67%; in assay [3], 2.52%; in assay [4] it was 0.74%; in assay [5], 0.86%; in assay [6], 5.42%. Moreover, the inhibition was 4.05% in assay [7]; 8.74% in [8]; 7.75% in assay [9]; 5.83% in assay [10]; 3.04% in assay [11]; 10.6% in [12]. For the same compound, the inhibition in assay [13] was 4.29%; in [14] it was 0.79%; in assay [15] it was 0.05%; in [16], 2.66%; in [17] it was 1.74%; in assay [18], 7.3%. Further, the inhibition amounted to 10% in assay [19] and 3.46% in [20].
Take `O=C(Nc1n[nH]c2nc(-c3ccco3)ccc12)C1CC1`: the inhibition in assay [1] is -1.02%; in assay [2] it was 0.52%; in assay [3], -1.34%; in assay [4], -1.58%; in assay [5], 2.15%; in assay [6] it was 1.58%. Further, the inhibition in assay [7] worked out at 2.28%; in assay [8], 6.1%; in assay [9], 7.98%; in assay [10] it was 6.87%; in assay [11] it was 12.7%; in assay [12], 3.53%. The inhibition in assay [13] amounted to 2.4%; in assay [14], 0.45%; in assay [15], 4.02%; in assay [16], 0.39%; in [17], 0.71%; in assay [18] it was 2.93%. Besides, the inhibition in assay [19] is 2%; in assay [20], 0.52%.
`O=C(Nc1n[nH]c2nc(-c3ccc(O)cc3)c(Br)cc12)C1CC1`: the inhibition in assay [1] was determined as 5.37%; in assay [2], 6.72%; in [3], 8.16%; in assay [4], 4.79%; in assay [5] it was 24.2%; in assay [6], 8.45%. For the same compound, the inhibition in assay [7] worked out at 14%; in assay [8], 15.2%; in assay [9], 39.2%; in [10] it was 11.9%; in assay [11] it was 37.8%; in [12], 9.61%. Besides, the inhibition came out at 5.92% in [13]; 7.91% in assay [14]; 28.8% in assay [15]; 2.58% in assay [16]; 4.82% in assay [17]; 14.9% in assay [18]. The inhibition is 22% in assay [19] and 3.43% in assay [20].
